High-throughput results: PubChem BioAssay, Broad Institute
The list is not random: actives were taken first. Their share in the collection is about 2.4%.
miR122 inh – miR-122 inhibition in Huh7 cells; Huh7 miR-122 Renilla luciferase sensor, 48 h; neutral wells = 0, positive control = 100; 340,000 compounds, 0.3% hits; activation (reporter increase), % at 12.5 µM;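 active means mean replicate activation score at least 90 and every replicate individually at or above 90; inconclusive means only one of the two criteria met; inactive means neither criterion met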;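 further: higher luciferase means less miR-122 activity so hits act as miR-122 inhibitors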
INS-1E GSIS act – primary screen for activators of insulin secretion dependent on glucose, INS-1E cells, GLuc reporter luminescence; activation, % at 16.6 µM; INS-1E GLuc reporter insulin secretion, 2-3 h; 370,000 compounds, 0.61% hits;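 active means lowest replicate activation of at least 40%, so every replicate reaches that level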;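 further: 0% = median of neutral control wells and 100% = median of IBMX positive control wells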
NSD2 HMT inh – blocks human histone methyltransferase NSD2; inhibition, % at 12.5 µM; AID 743445; 310,000 compounds, 0.54% hits; NSD2 peptide methylation, AlphaScreen, 120 min; O96028
Wnt bcat act – activates Wnt/beta-catenin signaling in a reporter cell assay; activation, % at 9.35 µM; activator, plate reader; 300,000 compounds, 1.2% hits; in the data active means activation above about 30%, passing the limit was not always enough; inconclusive means no clear call, values can overlap the other calls;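 further: 0% = neutral control wells and 100% = positive control wells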
MITF act – MITF TRPM1 promoter activation in melanoma cells; SK-MEL-5 TRPM1-promoter luciferase, 24 h; % of positive control, neutral wells = 0; activation, % at 12.5 µM; 300,000 compounds, 0.75% hits;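 active means mean activation of at least 80% with every replicate also reaching 80%; inconclusive means mean reaches 80% but some replicate falls short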;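 further: 0% = neutral control wells and 100% = parthenolide positive control wells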
Dyrk1A ADPGlo – inhibitors of rat Dyrk1A kinase. inhibition, % at 12.5 µM. ADP-Glo luminescence, NFATc1 peptide. Q63470. 310,000 compounds, 0.43% hits;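 further: plate controls were vehicle with enzyme for no effect and no enzyme for full effect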
* hit, by the source's call; ? = inconclusive; nt = no result given; + = active, no number; ! = repeats disagree; [ ] = dose if it differs, or a comment. Unless noted, no stated cut-off is given here; in the data, active means inhibition above about 50%; inactive means the rest.

SMILES	miR122 inh	INS-1E GSIS act	NSD2 HMT inh	Wnt bcat act	MITF act	Dyrk1A ADPGlo
O=C(NNC(=O)c1cc2cc3ccccc3nc2s1)c1cccc(C(F)(F)F)c1	0.1	75.1*	1.6	nt	-6.0	4.1
Cc1cc(-c2ccc(Cl)cc2)n2nc(C)cc2n1	1.9	80.1*	-8.1	-0.2	6.5	-0.9
CCOC(=O)CC(=O)CSc1ccc2nnc(-c3cccc(F)c3)n2n1	9.8	12.8	nt	nt	1.4	26.2
CCOC(=O)c1cc(/C(C)=N/OC(=O)c2ccc(Cl)cc2)on1	1.1	0.4	0.4	4.4	nt	nt
CC1CCN(C(=O)CNC(=O)c2ccc(Br)o2)CC1	nt	17.5	1.4	37.6*	71.2	4.9
Cc1sc2c(c1C)C(=O)NC(c1ccccc1F)N2 (stereo not drawn)	nt	11.4	3.0	31.8*	32.8	-2.8
O=C(C[C@H]1CC[C@H]2[C@@H](COC[C@H](O)CN2Cc2cccc(F)c2)O1)NCC1CCCCC1	0.2[16.7 µM]	-18.8	nt	nt	nt	nt
COC(=O)C1=C(C)N(C)C(=NCc2cccc(C(F)(F)F)c2)NC1c1ccc(C(F)(F)F)cc1 (stereo not drawn)	nt	45.2*	nt	-4.5	nt	nt
CCc1ccc(Nc2ncc3c(n2)CC(C)(C)CC3=O)cc1	nt	5.2	-0.3	57.2*	102.5*	nt
C=C[C@@]1(C)CC(=O)[C@]2(O)[C@@]3(C)[C@@H](O)CCC(C)(C)[C@@H]3[C@H](O)[C@H](OC(C)=O)[C@@]2(C)O1	-1.1	98.8*	nt	2.9	10.9	3.6
Cc1cc([N+](=O)[O-])ccc1NC(=O)c1csc(C)c1C	0.2	-2.3	-2.1	22.2	123.8*	-3.0
CCOC(=O)C1=C(COC(=O)/C=C/c2ccc(O)c(OC)c2)NC(=O)NC1C (stereo not drawn)	nt	58.7*	-3.4	6.1	4.0	nt
O=C(Nc1ccc(F)cc1)N[C@H]1CC[C@@H](CC(=O)N2CCOCC2)O[C@@H]1CO	-6.0[16.7 µM]	19.6	nt	nt	nt	nt
CC(C)CC(=O)Nc1cccc(-c2nc3ccccc3[nH]2)c1	158.1*	-26.4	1.6	4.7	22.9	-2.1
CSc1ccc(S(=O)(=O)NC2CC3CCC2C3)cc1 (stereo not drawn)	104.4*	-6.8	-1.4	-0.1	-6.3	-5.1
Cc1ccc(S(=O)(=O)N(C)C[C@@H]2Oc3ccc(NC(=O)CCN4CCOCC4)cc3C(=O)N([C@H](C)CO)C[C@H]2C)cc1	6.3[16.7 µM]	-2.5	nt	nt	nt	nt
CO[C@H]1CN(C)C(=O)c2ccc(NC(=O)c3ccccc3F)cc2OC[C@@H](C)N(CC2CCOCC2)C[C@H]1C	nt	26.9	nt	nt	nt	nt
Cc1nc(NCc2ccc3c(c2)OCO3)c2nnn(Cc3ccccc3)c2n1	7.5	50.1*	nt	nt	-13.9	-6.2
O=C(c1ccccc1F)N1CC[C@H]2[C@H](CO)Nc3ccc(Br)cc3[C@H]21	-3.3[16.7 µM]	-1.4	nt	nt	nt	nt
CC1CCc2nc3sc4c(c3c(N)c2C1)CCCC4 (stereo not drawn)	nt	-1.0	-0.2	44.9*	57.9	0.8
O=C(CCCCCCCC(=O)c1ccccc1)c1ccccc1	nt	5.1	-5.3	-3.8	2.3	0.9
CN1C(=O)c2cc(NC(=O)Cc3cccs3)ccc2OC[C@@H]2O[C@H](CC(=O)NCC3CCCCC3)CC[C@H]21	6.7[16.7 µM]	-0.5	nt	nt	nt	nt
COc1ccc(S(=O)(=O)N(C)C[C@@H]2Oc3ccc(NC(=O)Cn4cnnn4)cc3CC(=O)N([C@H](C)CO)C[C@H]2C)cc1	-5.5[16.7 µM]	4.4	nt	nt	nt	nt
Cc1cccc(-c2cc3nc4c(c(N5CCC6(CC5)OCCO6)n3n2)CCCC4)c1	0.0	15.4	-6.4	8.8	91.1*	15.0
Cc1cc(C)n(CCC(=O)N/N=C/c2ccc(Br)c([N+](=O)[O-])c2)n1	-0.5	5.9	-0.5	36.4*	-6.0	1.8
SMILES	miR122 inh	INS-1E GSIS act	NSD2 HMT inh	Wnt bcat act	MITF act	Dyrk1A ADPGlo
COc1cccc(C(=O)CSc2nccn2C)c1	-6.1	-7.8	4.0	6.2	nt	4.9
O=C(C[C@H]1C=C[C@H](NS(=O)(=O)c2ccc(F)cc2)[C@H](CO)O1)NCc1ccc(Cl)c(Cl)c1	nt	-13.6	nt	nt	nt	nt
C[C@@H]1CN([C@@H](C)CO)C(=O)Cc2cc(NS(C)(=O)=O)ccc2O[C@@H]1CN(C)Cc1ccncc1	-5.8[16.7 µM]	14.8	nt	nt	nt	nt
Clc1ccc(-c2cc(CSc3ccccc3)on2)cc1	26.6	nt	-1.6	-0.8	126.9*	-3.4
O=C1CCC(=O)N1CCSC(=S)N1CCOCC1	nt	4.9	0.6	34.5*	nt	-6.5
Cc1cc(N(C)C)ccc1N=Nc1ccc2ncccc2c1	-8.5	-13.5	nt	42.4*	27.7	8.3
Cc1ccc(CSc2ccc(-c3cccs3)nn2)cc1	nt	44.5	34.5	nt	108.6*	2.8
Cc1cccc(COCC(Cc2ccccc2)N2CCN(C(=O)c3ccc(Cl)c(Cl)c3)CCC2=O)c1 (stereo not drawn)	-4.0	nt	nt	-0.9	-3.0	5.3
CCN(c1ccccc1)S(=O)(=O)c1cc(C(=O)O)ccc1C	3.3	nt	+	nt	-0.7	-0.6
O=S(=O)(Cc1noc(-c2ccccc2Cl)n1)c1ccccn1	nt	2.2	0.9	40.3*	?	1.9
c1ccc(Nc2ccnc(Nc3ccccc3)n2)cc1	-1.3	-23.8	-1.7	71.3*	65.5	38.1
CCC1CCCCN1C(=O)CSc1nnc(-c2ccc(Cl)cc2)o1 (stereo not drawn)	-9.7	13.6	nt	0.6	nt	-8.2
O=C(O)C(=Cc1ccccc1)Cc1ccccc1	-1.6	41.4*	0.1	-0.9	-3.4	-4.7
CCOC(=O)c1c(C)c(C(=O)OCC)n(C)c1C	nt	39.2	-4.7	3.3	28.1	-1.9
O=C(Nc1ccc(NC(=O)c2ccco2)nc1)c1ccco1	nt	7.1	-1.8	-3.8	-2.3	3.0
Cc1ccnc(NC(=O)c2cccc(NC(=O)c3cccc(Cl)c3)c2)c1	nt	nt	-0.8	nt	nt	nt
CC(C)OC(=O)c1ccc(NC(=O)c2ccco2)cc1	-1.5	nt	-1.1	19.2	109.7*	-4.8
CN1CCCCCC1C(=O)N1CCC(N2CCC(C(=O)N3CCOCC3)CC2)CC1 (stereo not drawn)	-2.3	49.4*	nt	1.7	-2.3	4.5
O=C(COC(=O)C1CC2C=CC1C2)Nc1ccc2c(c1)OC(F)(F)O2 (stereo not drawn)	-5.9	nt	-3.8	nt	-2.3	0.3
COc1ccc(N2CCN(C(CNC(=O)C(=O)NCCC3=CCCCC3)c3ccco3)CC2)cc1 (stereo not drawn)	1.7	-11.8	-2.0	nt	-11.8	9.9
COCC(=O)N1CCC2(CC1)CN(S(C)(=O)=O)[C@H](CO)c1c2c2ccc(OC)cc2n1C	nt	3.9	nt	nt	nt	nt
O=C(N/N=C/c1ccc(O)cc1O)NC12CC3CC(CC(C3)C1)C2	-8.4	41.3*	0.5	2.4	22.2	-4.5
